Test results taken from PubChem BioAssay AID1628 (Sanford-Burnham Center for Chemical Genomics, 2009).
Hit rate of the full screen: of about 190,000 compounds, about 930 (0.49%) were called active.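 How the source made its calls: active means z-score of insulin promoter reporter brightness in nuclei below -3 at 5 µM, with at least 500 cells counted; inconclusive means wells with under 500 cells, flagged as toxic or sparse; inactive means the rest.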 The list shows a part of the results. Potency and affinity values are given separately.

Test: insulin promoter down-regulators in MIN6 cells, imaging, high-content screening, mouse beta cells (AID 1628)
Details: MIN6 insulin promoter GFP reporter, at 5 µM, stronger effect = lower value

z-score, active:
Cc1cc(Cl)cc(C)c1OCCCCn1ccnc1 -4.53
Cc1ccc(/C=C/C(=O)O)cc1S(=O)(=O)NCCO -4.14
Cc1ccc2nc(SCC(=O)Nc3ccc(C)c([N+](=O)[O-])c3)[nH]c2c1 -4.5
CCN1CCN(c2cc(C)c3cc(NC(=O)Cc4ccccc4OC)ccc3n2)CC1 -4.89
CCc1cc2c(N3CCN(c4nnc(CC)s4)CC3)ncnc2s1 -5.09
COc1ccc(NC(=O)C2CCN(Cc3cnn(-c4ccccc4)c3-n3cccc3)CC2)cc1OC -4.57
COc1ccc(S(=O)(=O)N2CCN(c3ncnc4c(-c5ccccc5)nsc34)CC2)cc1 -3.2
CCCCn1c(CCC(=O)O)nc2cc(S(=O)(=O)N(C)C)ccc21 -3.06
CC(C)OCCCn1c(NN)nc2ccccc2c1=O -4.32
COc1ccc(NC(=O)C(=O)NCc2ccncc2)c(OC)c1 -4.99
CCc1cc2c(=O)n(Cc3ccco3)c(SCC(=O)N3CCCc4ccccc43)nc2s1 -3.14
OC(CN1CCCCC1)CN(c1ccccc1)c1ccccc1 (stereo unspecified) -4.02
CCc1ccc(N2CC(O)(c3cccs3)[N+]3=C2SCCC3)cc1 (stereo unspecified) -3.76
Cc1cc2oc(=O)cc(CN3CCN(S(=O)(=O)c4ccc5c(c4)OCCO5)CC3)c2cc1C -4.33
CCC(C)NS(=O)(=O)c1ccc(NC(=O)Cc2ccc(OC)cc2)cc1 (stereo unspecified) -3.19
COC(=O)c1c(NC(=O)c2ccc(C)c(S(=O)(=O)Nc3ccccc3C)c2)sc2c1CCCC2 -3.01
O=C(Nc1ccc(Cl)cc1)/C(=C/c1ccc([N+](=O)[O-])cc1)c1nc2ccccc2s1 -4.86
COCCn1c(CN2CCN(c3ccc(OC)cc3)CC2)nc2c1c(=O)n(C)c(=O)n2C -7.6
Cc1nc2ccccn2c1-c1csc(NCc2ccco2)n1 -9.7
COc1ccc(-c2[nH]ncc2CN(C)Cc2ccccn2)c(OC)c1 -4.89
O=C(Nc1ccccc1)Nc1ccc(-n2ccc(C(F)(F)F)n2)cc1 -3.4
O=C(Cn1nnc(-c2ccc(S(=O)(=O)N3CCCC3)cc2)n1)Nc1ccccc1-n1cccc1 -4
CCN(CC)S(=O)(=O)c1cccc(-c2n[nH]c(=S)n2/N=C/c2ccc(C(=O)OC)cc2)c1 -4.66

z-score, inactive:
CCN(CC)c1ccc(NC(=O)C2CC3CCC2C3)cc1 (stereo unspecified) -2.14
CN(C)c1ccc(/C=C2\SC(=O)N(CC(O)Cn3c4ccccc4c4ccccc43)C2=O)cc1 (stereo unspecified) 3.6
Nc1nc(-c2ccc(Cl)cc2)c(N=Nc2ccc(S(=O)(=O)N3CCOCC3)cc2)s1 3.8
CCOc1cc([N+](=O)[O-])cc2c1C(=O)Nc1ccccc1O2 5.94
COC(=O)CSc1nc2ccccn2c(=O)c1C=O 4.58
CC(C)(O)C(O)COc1c2ccoc2cc2oc(=O)ccc12 (stereo unspecified) -0.51
Cc1c(-c2ccc(O)cc2)nc2nc(-c3ccccc3)c(-c3ccccc3)nn12 17.8
COCCN1CN(S(=O)(=O)c2ccccc2)c2nc3ccccc3nc21 3.14
CC(C)(C)NS(=O)(=O)c1ccc(CCC(=O)NCc2ccc3c(c2)OCO3)cc1 0.89
COc1ccccc1NC(=O)COC(=O)C1CC2C=CC1C2 (stereo unspecified) 3.01
COc1ccc2c(c1)oc(=O)c1ccccc12 -0.04
COc1ccc(CNC(=O)CN2CCC(C(=O)c3ccc(OC)cc3)CC2)cc1 1.22
Cn1c(=O)n(C)c2cc(NC(=O)COc3ccc(Cl)cc3)ccc21 3.02
COC(=O)c1c(NC(=O)CC2Nc3cc(C)c(C)cc3NC2=O)sc(C)c1C (stereo unspecified) 6.44
COc1ccc(C(=O)N(CN2CCCC2=O)c2ccc(C)cc2)cc1 3.42
CC(=O)N1CCN(Cc2nc3cc(NC(=O)c4ccccc4)ccc3n2C)CC1 3.37
CC(C)(C)c1nc2ccccc2c2nnc(SCC(=O)NCc3ccco3)n12 1.35
c1cncc(-c2nn[nH]n2)c1 -1.32
CCOC(=O)Cc1csc(NC(=O)c2sc3nc4c(C)cc(C)cc4cc3c2N)n1 4.73
CC1CCc2c(sc3nn[nH]c(=O)c23)C1 (stereo unspecified) 4.24
O=C1C=C(Nc2ccccc2)C(=O)c2ccccc21 -0.04
COc1cc2c(cc1NC(=O)CN1CCN(S(=O)(=O)c3ccccc3F)CC1)oc1ccccc12 3.63
CCN(CC)c1ccc2cc(/C(N)=N/NC(=O)c3cccs3)c(=O)oc2c1 7.11
CCOc1ccc(OCCCCn2ccnc2)cc1 3.52
C=CCC(c1ccccc1)N(C(C)=O)c1ccco1 (stereo unspecified) 3.62
CC1=NNC(=O)C1CCC(=O)N/N=C/c1ccc(C)cc1 (stereo unspecified) 3.3
N=c1oc2c3c4c(cc2cc1C(=O)Nc1ccccc1)CCCN4CCC3 18
Cc1cccc(Nc2nc(N)nc(CN3CCN(c4ccccc4)CC3)n2)c1 -1.36
CN(C)CCOCCOc1ccccc1-c1ccccc1 4.97
CC(C)(C)c1ccc(OCC(=O)Nc2ccc3c4c(cccc24)C(=O)NC3=O)cc1 5.3
C=CCSc1nnc(NC(=O)c2cccc(S(=O)(=O)N3CCOCC3)c2)s1 3.22
OC1(c2cn(Cc3ccccc3)nn2)CCCCC1 5.88
Oc1c(C=NCc2ccc(F)cc2)[nH]c2ccc(Br)c(Cl)c12 4.06
c1ccc2nc(-c3ccc4c(c3)OCO4)ccc2c1 -0.48
Cc1ccn2c(NC3CCCCC3)c(C)nc2c1 3.89
CCN(CC)CCn1c(=S)[nH]c2ccc(Cl)cc2c1=O 3.97
N#Cc1ccc(-c2ccccc2)nc1SCC(=O)c1cccc(Cl)c1 4.3
CCCCSc1ncc(C(=O)OCC)c(N)n1 2.51
